Structures are written as SMILES. This is part of a sample that, as a whole, favours compounds with a hit. Of some 83,000 tested, about 20% had one in any assay.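 Cell lines were cultured in 96-well plates, exposed to a single compound concentration, and assessed for percent growth 48 hours later.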 Values without a mark were called inactive. Calls of active or inactive are those of the source. The calls were made as follows: active = growth percent below 10; inactive = the rest.

This passage reports growth results from PubChem BioAssay (NCI).

Some test systems named below: SK-MEL-2 melanoma; EKVX NSCLC; SN12C renal; UO-31 renal; TK-10 renal; ACHN renal; CAKI-1 renal; A498 renal; CCRF-CEM leukemia; MOLT-4 leukemia; SR leukemia; RPMI-8226 leukemia; OVCAR-8 ovarian; OVCAR-5 ovarian; OVCAR-4 ovarian; SK-OV-3 ovarian; IGROV1 ovarian; OVCAR-3 ovarian; HS 578T breast; NCI/ADR-RES ovarian.
Experiment in all cases: NCI-60 one-dose screen, 48 h (100 = growth as untreated, 0 = no growth, -100 = all killed)
What all share (conditions): 10 µM unless noted

`Cc1cc(C)nc(SC2=C(Nc3ccc(O)cc3)C(=O)N(Cc3ccccc3)C2=O)n1`: the growth in the test on SK-MEL-2 melanoma is 96.1% [40 µM]; in the test with EKVX NSCLC, 77.4% [40 µM]; in the test on SN12C renal, 94.3% [40 µM]; in the test on UO-31 renal, 70.8% [40 µM]; in the test with TK-10 renal, 110% [40 µM]; with ACHN renal it was 93.4% [40 µM]. Moreover, the growth in the test on CAKI-1 renal was 64.4% [40 µM]; with A498 renal, 112% [40 µM]; in the test with CCRF-CEM leukemia, 39.1% [40 µM]; in the test on MOLT-4 leukemia, 58% [40 µM]; with SR leukemia, 73.6% [40 µM]; in the test on RPMI-8226 leukemia it was 38.8% [40 µM]. Moreover, the growth is 111% [40 µM] in the test on OVCAR-8 ovarian; 120% [40 µM] with OVCAR-5 ovarian; 85.6% [40 µM] in the test with OVCAR-4 ovarian; 94.3% [40 µM] in the test on SK-OV-3 ovarian; 81.4% [40 µM] in the test with IGROV1 ovarian; 80.9% [40 µM] in the test on OVCAR-3 ovarian. The values for the growth with HS 578T breast and with NCI/ADR-RES ovarian were -13.2% [40 µM] (active) and 69% [40 µM], respectively.

Turning to `CCOc1cc2ncc(C#N)c(Nc3ccc(F)c(Cl)c3)c2cc1NC(=O)CC1CCSS1` (stereo not given), the growth was -49.2% (active) with SK-MEL-2 melanoma; -55% (active) in the test on EKVX NSCLC; -55.9% (active) in the test with SN12C renal; -92.4% (active) with UO-31 renal; -74.2% (active) with TK-10 renal; -90.7% (active) in the test on ACHN renal. For the same compound, the growth is -73.4% (active) in the test with CAKI-1 renal; -53.7% (active) in the test with A498 renal; -20.2% (active) in the test with CCRF-CEM leukemia; -47% (active) in the test with MOLT-4 leukemia; -27.8% (active) in the test with SR leukemia; -5.51% (active) with RPMI-8226 leukemia. The growth in the test with OVCAR-8 ovarian is -41.7% (active); in the test with OVCAR-5 ovarian it was -40.6% (active); in the test with OVCAR-4 ovarian, -69.4% (active); in the test with SK-OV-3 ovarian it was -91.7% (active); in the test on IGROV1 ovarian, -45.9% (active); in the test on OVCAR-3 ovarian, -86.3% (active). Moreover, the figures for the growth with HS 578T breast and in the test on NCI/ADR-RES ovarian were -17.4% (active) and -30.3% (active), respectively.

Consider `Oc1ccccc1-c1nnc(CNc2ccc(Cl)cc2)o1`, for which the growth in the test on SK-MEL-2 melanoma was 30.1%; in the test on EKVX NSCLC, 38.9%; in the test on SN12C renal it was 40.6%; in the test with UO-31 renal, 19%; in the test with TK-10 renal it was 44.7%; in the test on ACHN renal, 12.7%. The growth was 17% in the test on CAKI-1 renal; 77.9% in the test with A498 renal; 11.8% in the test with CCRF-CEM leukemia; 15.5% in the test with MOLT-4 leukemia; 10.4% in the test on SR leukemia; 23.4% in the test on RPMI-8226 leukemia. For the same compound, the growth with OVCAR-8 ovarian was 18.6%; in the test on OVCAR-5 ovarian, 64%; with OVCAR-4 ovarian, 34.2%; with SK-OV-3 ovarian, 19.5%; in the test on IGROV1 ovarian, 25.9%; with OVCAR-3 ovarian, 26.1%. The figures for the growth in the test with HS 578T breast and with NCI/ADR-RES ovarian were 57.6% and 13.4%, respectively.

On to `C#CCOc1ccc2ncnc(Nc3cccc(CNC(=O)C=C)c3)c2c1`, for which the growth was 104% [8.25 µM] in the test on SK-MEL-2 melanoma; 98.6% [8.25 µM] in the test on EKVX NSCLC; 95.5% [8.25 µM] with SN12C renal; 82.3% [8.25 µM] in the test with UO-31 renal; 91.5% [8.25 µM] in the test with TK-10 renal; 95.8% [8.25 µM] in the test on ACHN renal. Besides, the growth is 96.3% [8.25 µM] in the test on CAKI-1 renal; 58.8% [8.25 µM] in the test on A498 renal; 111% [8.25 µM] in the test with CCRF-CEM leukemia; 100% [8.25 µM] with MOLT-4 leukemia; 103% [8.25 µM] in the test with SR leukemia; 101% [8.25 µM] with RPMI-8226 leukemia. The growth in the test on OVCAR-8 ovarian is 95.8% [8.25 µM]; in the test with OVCAR-5 ovarian it was 100% [8.25 µM]; in the test on OVCAR-4 ovarian, 92.5% [8.25 µM]; with SK-OV-3 ovarian, 107% [8.25 µM]; in the test on IGROV1 ovarian, 88.8% [8.25 µM]; in the test on OVCAR-3 ovarian, 104% [8.25 µM]. Further, the figures for the growth in the test on HS 578T breast and in the test on NCI/ADR-RES ovarian were 91.9% [8.25 µM] and 107% [8.25 µM], respectively.

On to `N=C(N)c1ccc(-c2ccc(-c3ccc4ccccc4c3)s2)s1`, for which the growth with SK-MEL-2 melanoma is 101%; with EKVX NSCLC it was 51.8%; in the test with SN12C renal, -62.2% (active); in the test on UO-31 renal it was 55.6%; with TK-10 renal it was 19%; in the test on ACHN renal, 25.7%. Besides, the growth was 59.2% in the test with CAKI-1 renal; 66.6% in the test on A498 renal; -27.8% (active) in the test with CCRF-CEM leukemia; -46.7% (active) in the test on MOLT-4 leukemia; -37.2% (active) in the test on SR leukemia; -18.3% (active) with RPMI-8226 leukemia. For the same compound, the growth was 3.43% (active) in the test on OVCAR-8 ovarian; -0.924% (active) in the test on OVCAR-5 ovarian; -21.3% (active) in the test on OVCAR-4 ovarian; 95.7% with SK-OV-3 ovarian; 5.62% (active) in the test on IGROV1 ovarian; -76.1% (active) with OVCAR-3 ovarian. In addition, the growth in the test with HS 578T breast was 91.6%; in the test with NCI/ADR-RES ovarian it was -42% (active).

Take `CCN=C1C=CC(=C(c2ccc(N)cc2)c2ccc(N(CC)CC)c(C)c2)C=C1`: the growth in the test on SK-MEL-2 melanoma was -15.3% (active); with EKVX NSCLC it was 10.6%; with SN12C renal, -14% (active); in the test with UO-31 renal, 3.22% (active); in the test on TK-10 renal, 15.4%; in the test on ACHN renal it was -2.24% (active). Also, the growth is 14.1% in the test on CAKI-1 renal; -26.5% (active) with A498 renal; -19.5% (active) with CCRF-CEM leukemia; -4.13% (active) in the test with MOLT-4 leukemia; -17.6% (active) in the test on SR leukemia; -30.8% (active) in the test with RPMI-8226 leukemia. Besides, the growth in the test with OVCAR-8 ovarian was 1.54% (active); in the test with OVCAR-5 ovarian, 18.2%; with OVCAR-4 ovarian, 24.2%; in the test on SK-OV-3 ovarian it was 6.51% (active); in the test with IGROV1 ovarian, 11.6%; with OVCAR-3 ovarian, -28.9% (active). Further, the growth was -24.6% (active) with HS 578T breast and 67.7% in the test on NCI/ADR-RES ovarian.

With `COc1ccc(C2CC(c3ccc4ccccc4c3)=NN2/C=C2\SC(=S)N(NC(=O)Cc3ccccc3Nc3c(Cl)cccc3Cl)C2=O)cc1` (stereo not given), the growth was 38.8% in the test with SK-MEL-2 melanoma; 40.2% in the test on EKVX NSCLC; 31.7% in the test on SN12C renal; 11.8% in the test on UO-31 renal; 48.7% in the test with TK-10 renal; 47.4% in the test with ACHN renal. Moreover, the growth in the test on CAKI-1 renal was 31.5%; in the test with A498 renal, -0.474% (active); in the test on CCRF-CEM leukemia, 6.24% (active); in the test on MOLT-4 leukemia it was 13.9%; with SR leukemia, 20.8%; with RPMI-8226 leukemia, -10.1% (active). In addition, the growth in the test with OVCAR-8 ovarian is 34.6%; with OVCAR-5 ovarian, 56.8%; in the test on OVCAR-4 ovarian it was 70%; with SK-OV-3 ovarian, 41.9%; in the test on IGROV1 ovarian it was 33.1%; in the test with OVCAR-3 ovarian it was 2.15% (active). Besides, the growth is 13.3% with HS 578T breast and 9.39% (active) in the test with NCI/ADR-RES ovarian.
